According to the supplement of paper PMC11732987, “Enantioselective OTUD7B fragment discovery through chemoproteomics screening and high-throughput optimisation” (Communications Chemistry, 2025):

How the values were obtained:
Experiment in all cases: log2 ratio of Biotin-Ahx-Ub-VS probe labelling (fragment/DMSO); higher = less target engagement (more negative = stronger competition), active = hit call of the paper (q ≤ 0.05, log2 ratio ≤ -1)
Conditions in all cases: compound concentration: 200 uM; treatment time: 3 h
ALG13 = target: T1, ALG13 (UniProt Q9NP73)
T1 sequence (whole entry): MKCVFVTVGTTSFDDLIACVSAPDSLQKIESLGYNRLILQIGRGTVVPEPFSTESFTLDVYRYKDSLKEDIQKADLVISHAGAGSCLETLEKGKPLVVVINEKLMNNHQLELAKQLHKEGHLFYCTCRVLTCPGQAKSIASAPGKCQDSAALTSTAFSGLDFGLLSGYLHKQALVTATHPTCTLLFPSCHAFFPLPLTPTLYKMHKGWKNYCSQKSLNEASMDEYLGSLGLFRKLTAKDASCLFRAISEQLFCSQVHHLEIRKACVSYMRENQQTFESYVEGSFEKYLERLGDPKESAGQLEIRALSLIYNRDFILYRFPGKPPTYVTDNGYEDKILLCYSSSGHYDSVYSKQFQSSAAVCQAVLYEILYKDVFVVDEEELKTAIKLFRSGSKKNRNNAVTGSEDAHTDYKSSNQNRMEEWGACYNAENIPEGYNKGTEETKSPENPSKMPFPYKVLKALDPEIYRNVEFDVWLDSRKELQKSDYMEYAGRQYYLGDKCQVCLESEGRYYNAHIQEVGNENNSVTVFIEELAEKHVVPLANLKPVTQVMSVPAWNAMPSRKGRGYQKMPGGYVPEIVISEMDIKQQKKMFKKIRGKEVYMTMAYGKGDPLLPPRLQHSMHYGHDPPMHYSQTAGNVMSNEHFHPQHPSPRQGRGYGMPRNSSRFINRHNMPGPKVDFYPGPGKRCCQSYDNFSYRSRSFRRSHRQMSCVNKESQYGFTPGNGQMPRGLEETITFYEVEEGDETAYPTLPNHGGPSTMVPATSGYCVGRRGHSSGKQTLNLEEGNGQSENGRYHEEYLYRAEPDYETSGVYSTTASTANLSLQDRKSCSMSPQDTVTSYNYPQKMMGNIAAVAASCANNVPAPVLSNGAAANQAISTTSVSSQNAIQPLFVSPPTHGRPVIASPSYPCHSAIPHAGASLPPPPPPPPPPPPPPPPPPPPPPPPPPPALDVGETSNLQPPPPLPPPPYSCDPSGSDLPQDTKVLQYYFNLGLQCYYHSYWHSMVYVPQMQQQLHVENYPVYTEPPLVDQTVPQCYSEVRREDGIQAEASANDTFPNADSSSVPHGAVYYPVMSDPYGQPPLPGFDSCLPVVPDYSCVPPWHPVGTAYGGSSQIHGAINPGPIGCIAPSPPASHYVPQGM
Outline: (§1)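 HEK293T lysate (495 µg per sample, in Tris/CHAPS/IGEPAL buffer with protease inhibitors) was exposed in triplicate for 3 h to fragment at 200 µM or to vehicle, then to Biotin-Ahx-Ub-VS at 0.5 µM final for 1 h. Labelled DUBs were enriched on NeutrAvidin, digested with LysC and trypsin, and analysed by diaPASEF LC-MS/MS. Spectronaut label-free quantities were normalised to the global median, and values are average log2 ratios of fragment over vehicle from an unpaired t-test. Only proteins with ≥2 unique peptides were used.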

ATXN3 = ATXN3 (UniProt P54252)
Outline: as §1

BAP1 = target: T2, BAP1 (UniProt Q92560)
T2 sequence (whole entry): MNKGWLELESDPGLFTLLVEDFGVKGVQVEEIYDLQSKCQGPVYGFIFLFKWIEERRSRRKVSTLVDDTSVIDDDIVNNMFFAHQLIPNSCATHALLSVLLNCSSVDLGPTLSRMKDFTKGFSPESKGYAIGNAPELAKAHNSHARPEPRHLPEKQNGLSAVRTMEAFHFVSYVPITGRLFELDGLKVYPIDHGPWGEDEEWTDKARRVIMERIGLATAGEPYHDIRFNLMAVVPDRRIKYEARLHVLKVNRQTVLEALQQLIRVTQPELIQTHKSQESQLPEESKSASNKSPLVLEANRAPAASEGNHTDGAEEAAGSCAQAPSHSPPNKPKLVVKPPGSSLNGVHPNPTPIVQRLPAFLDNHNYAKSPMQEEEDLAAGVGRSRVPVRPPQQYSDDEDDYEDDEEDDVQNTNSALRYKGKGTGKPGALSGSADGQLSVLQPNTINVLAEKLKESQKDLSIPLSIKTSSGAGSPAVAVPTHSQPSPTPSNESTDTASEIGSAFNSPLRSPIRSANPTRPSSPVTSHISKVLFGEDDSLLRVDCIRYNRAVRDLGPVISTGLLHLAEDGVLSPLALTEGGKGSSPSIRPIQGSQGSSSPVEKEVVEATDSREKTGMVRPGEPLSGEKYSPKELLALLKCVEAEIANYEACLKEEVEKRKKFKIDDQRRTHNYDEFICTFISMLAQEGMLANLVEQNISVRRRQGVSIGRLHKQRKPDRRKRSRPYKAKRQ
Outline: as §1

EIF3F = EIF3F (UniProt O00303)
Outline: as §1

EIF3H = EIF3H (UniProt O15372)
Outline: as §1

FAM105A = target: T3, FAM105A (UniProt Q9NUU6)
T3 sequence (whole entry): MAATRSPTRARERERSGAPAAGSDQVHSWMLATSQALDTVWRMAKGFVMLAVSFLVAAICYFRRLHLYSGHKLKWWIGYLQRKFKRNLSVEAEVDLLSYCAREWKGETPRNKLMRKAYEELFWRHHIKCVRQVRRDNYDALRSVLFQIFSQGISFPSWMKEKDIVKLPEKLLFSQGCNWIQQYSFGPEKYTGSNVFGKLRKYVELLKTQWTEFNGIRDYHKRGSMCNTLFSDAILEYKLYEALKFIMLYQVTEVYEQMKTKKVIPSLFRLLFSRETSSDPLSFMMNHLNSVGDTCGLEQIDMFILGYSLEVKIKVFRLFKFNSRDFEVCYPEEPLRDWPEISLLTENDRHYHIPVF
Outline: as §1

OTUB1 = OTUB1 (UniProt Q96FW1)
Outline: as §1

OTUD4 = target: T4, OTUD4 (UniProt Q01804)
T4 sequence (whole entry): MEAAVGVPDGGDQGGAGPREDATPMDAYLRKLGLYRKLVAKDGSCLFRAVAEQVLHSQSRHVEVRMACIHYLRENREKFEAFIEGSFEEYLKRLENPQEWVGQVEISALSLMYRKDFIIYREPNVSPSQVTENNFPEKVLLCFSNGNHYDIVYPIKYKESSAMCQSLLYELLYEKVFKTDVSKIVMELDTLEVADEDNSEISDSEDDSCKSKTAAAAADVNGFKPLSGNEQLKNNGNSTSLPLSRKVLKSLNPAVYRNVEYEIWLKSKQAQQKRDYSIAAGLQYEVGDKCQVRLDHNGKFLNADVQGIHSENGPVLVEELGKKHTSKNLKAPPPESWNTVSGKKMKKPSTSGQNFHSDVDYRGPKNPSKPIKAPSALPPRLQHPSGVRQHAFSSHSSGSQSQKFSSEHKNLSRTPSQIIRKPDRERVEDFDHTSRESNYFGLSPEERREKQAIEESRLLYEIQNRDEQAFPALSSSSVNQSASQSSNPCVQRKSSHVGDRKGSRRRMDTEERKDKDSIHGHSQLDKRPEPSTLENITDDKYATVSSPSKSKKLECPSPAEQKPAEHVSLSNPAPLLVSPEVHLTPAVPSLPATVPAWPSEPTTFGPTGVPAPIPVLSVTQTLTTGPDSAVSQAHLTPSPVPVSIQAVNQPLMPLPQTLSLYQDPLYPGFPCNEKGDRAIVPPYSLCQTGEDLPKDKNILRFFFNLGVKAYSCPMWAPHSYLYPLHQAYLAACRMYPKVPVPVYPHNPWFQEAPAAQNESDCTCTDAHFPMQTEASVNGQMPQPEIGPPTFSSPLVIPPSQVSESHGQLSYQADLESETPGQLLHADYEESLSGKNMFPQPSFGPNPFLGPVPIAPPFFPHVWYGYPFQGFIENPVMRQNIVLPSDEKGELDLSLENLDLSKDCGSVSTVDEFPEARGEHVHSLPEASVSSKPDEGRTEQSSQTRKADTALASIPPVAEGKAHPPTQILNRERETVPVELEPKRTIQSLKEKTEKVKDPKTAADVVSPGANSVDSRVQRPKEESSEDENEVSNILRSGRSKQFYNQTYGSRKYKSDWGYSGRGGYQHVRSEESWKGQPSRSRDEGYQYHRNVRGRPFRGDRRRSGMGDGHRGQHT
Outline: as §1

OTUD5 = target: T5, OTUD5 (UniProt Q96G74)
T5 sequence (whole entry): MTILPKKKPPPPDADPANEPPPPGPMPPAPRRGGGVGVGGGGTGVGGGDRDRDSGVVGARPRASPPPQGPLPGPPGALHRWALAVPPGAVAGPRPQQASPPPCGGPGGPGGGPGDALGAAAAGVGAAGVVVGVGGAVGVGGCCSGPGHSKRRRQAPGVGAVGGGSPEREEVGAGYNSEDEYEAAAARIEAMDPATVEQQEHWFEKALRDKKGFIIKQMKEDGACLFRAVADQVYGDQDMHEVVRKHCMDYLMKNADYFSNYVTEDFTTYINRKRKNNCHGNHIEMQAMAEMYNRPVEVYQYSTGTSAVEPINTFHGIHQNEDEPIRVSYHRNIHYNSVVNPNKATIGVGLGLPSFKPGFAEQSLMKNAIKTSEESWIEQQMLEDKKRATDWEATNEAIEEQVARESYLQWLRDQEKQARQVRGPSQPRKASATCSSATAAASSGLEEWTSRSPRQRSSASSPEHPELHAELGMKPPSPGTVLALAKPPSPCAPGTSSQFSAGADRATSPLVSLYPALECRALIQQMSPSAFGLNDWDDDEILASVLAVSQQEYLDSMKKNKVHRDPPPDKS
Outline: as §1

Measured: log2 ratio of Biotin-Ahx-Ub-VS probe labelling

Sequence of EIF3H (O15372 whole entry): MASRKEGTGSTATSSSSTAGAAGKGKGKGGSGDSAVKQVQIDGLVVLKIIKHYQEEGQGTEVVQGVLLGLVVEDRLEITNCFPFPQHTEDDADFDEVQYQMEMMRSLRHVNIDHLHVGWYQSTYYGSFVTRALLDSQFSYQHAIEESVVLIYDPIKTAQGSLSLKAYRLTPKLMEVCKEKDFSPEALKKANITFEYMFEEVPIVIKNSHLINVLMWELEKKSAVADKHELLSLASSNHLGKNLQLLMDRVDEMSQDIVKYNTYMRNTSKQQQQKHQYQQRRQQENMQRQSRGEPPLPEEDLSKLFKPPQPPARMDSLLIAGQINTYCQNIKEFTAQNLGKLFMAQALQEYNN
Sequence of OTUB1 (Q96FW1 whole entry): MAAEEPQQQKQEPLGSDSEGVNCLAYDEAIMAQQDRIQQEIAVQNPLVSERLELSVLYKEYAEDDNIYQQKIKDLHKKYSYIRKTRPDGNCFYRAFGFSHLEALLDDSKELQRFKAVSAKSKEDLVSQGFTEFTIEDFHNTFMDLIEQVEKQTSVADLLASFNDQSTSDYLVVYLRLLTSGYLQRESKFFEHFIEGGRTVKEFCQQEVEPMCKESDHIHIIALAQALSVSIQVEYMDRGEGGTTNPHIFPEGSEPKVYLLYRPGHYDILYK
Sequence of EIF3F (O00303 whole entry): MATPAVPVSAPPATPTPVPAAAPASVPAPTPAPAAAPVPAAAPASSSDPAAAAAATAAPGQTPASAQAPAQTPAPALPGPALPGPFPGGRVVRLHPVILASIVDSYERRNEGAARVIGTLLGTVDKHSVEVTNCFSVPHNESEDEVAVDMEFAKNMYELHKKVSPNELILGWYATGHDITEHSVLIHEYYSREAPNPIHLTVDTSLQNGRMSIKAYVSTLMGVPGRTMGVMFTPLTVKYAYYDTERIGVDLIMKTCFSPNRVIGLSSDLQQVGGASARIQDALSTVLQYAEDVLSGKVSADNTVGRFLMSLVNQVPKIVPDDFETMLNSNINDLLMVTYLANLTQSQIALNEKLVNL
Sequence of ATXN3 (P54252 whole entry): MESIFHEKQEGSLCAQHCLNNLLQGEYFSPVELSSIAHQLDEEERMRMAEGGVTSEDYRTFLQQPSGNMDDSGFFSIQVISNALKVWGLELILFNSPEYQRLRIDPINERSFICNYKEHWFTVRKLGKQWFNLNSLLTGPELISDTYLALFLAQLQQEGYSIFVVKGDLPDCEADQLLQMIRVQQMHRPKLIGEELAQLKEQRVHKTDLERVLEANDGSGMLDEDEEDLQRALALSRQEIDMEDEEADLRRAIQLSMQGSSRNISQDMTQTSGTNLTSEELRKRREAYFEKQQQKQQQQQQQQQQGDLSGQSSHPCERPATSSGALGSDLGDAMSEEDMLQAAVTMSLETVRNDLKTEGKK

CC(=O)C1CCCCN1C(=O)CCl (centres undefined)
inactive: ALG13 0.0431 | ATXN3 0.025 | BAP1 -0.0781 | EIF3F -0.0667 | EIF3H 0.304 | FAM105A 0.264 | OTUB1 0.0807 | OTUD4 0.0774 | OTUD5 -0.219
